From PubChem BioAssay (Tox21)
Several values for one entry are separate records, joined by “and”; a condition that tells them apart may be missing. Equal entries are not always repeated. Inconclusive results are not listed. More than one record can exist for a structure, and the calls need not agree. Activity calls are given as the source filed them. Unless noted, the call rests on the fitted dose curve; in most records, active means well fitted curve in the direction sought with a large enough effect in the repeat runs; inconclusive means weak or mixed curves; inactive means no such curve, though single readings can be large; an effect the other way counts as inactive or inconclusive.

Experiments:
[1] = molecular target: Aryl hydrocarbon receptor (Homo sapiens) (UniProt P35869); experiment: qHTS assay to identify small molecule that activate the aryl hydrocarbon receptor (AhR) signaling pathway (AID 743085); further: nearly all actives have a fitted effect of over 15% in size; further: potency means the concentration at half of the fitted maximal effect;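 on activation: HG2L7.5c1 human HepG2 liver cells with stably integrated DRE-driven firefly reporter; series mostly up to about 70 µM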
In short: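 HepG2 cells (HG2L7.5c1) stably carrying a firefly luciferase reporter driven by 20 dioxin responsive elements were exposed to compound for 24 h at 37C after a 5 h settling period; luminescence rise (ONE-Glo) indicated activation.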

[2] = qHTS assay to identify small molecule that activate the aryl hydrocarbon receptor (AhR) signaling pathway - cell viability counter screen (AID 743086); further: nearly all actives have a fitted effect of over 45% in size; further: potency means the concentration at half of the fitted maximal effect
In short: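 HepG2-AhR-luc (HG2L7.5c1) cells, 4000/well, were preincubated 5 h at 37C, exposed to compound in qHTS format for 24 hr at 37C, then given CellTiter-Fluor for 30 min; viability was read as fluorescence in the reporter wells.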

[3] = qHTS assay to identify small molecule antagonists of the peroxisome proliferator-activated receptor gamma (PPARg) signaling pathway - cell viability counter screen (AID 743194); further: nearly all actives have a fitted effect of over 55% in size; further: potency means the concentration at half of the fitted maximal effect
In short: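 PPARg-UAS-bla HEK293H cells were plated, rested 5 h at 37 C, then treated with compounds plus rosiglitazone (50 nM final) for 17 h at 37 C; viability was then read by CellTiter-Glo luminescence after 30 min at room temperature.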

[4] = qHTS assay for small molecule agonists of the antioxidant response element (ARE) signaling pathway - cell viability counter screen (AID 743203; calls by dose curve; further: nearly all actives have a fitted effect of over 55% in size; further: potency means the concentration at half of the fitted maximal effect)
In short: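 Cytotoxicity was tested in parallel with the ARE reporter screen. ARE-bla HepG2 cells were exposed to compounds for 16 hrs, and viability was taken from CellTiter-Glo luminescence.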

[5] = qHTS assay for small molecule activators of the heat shock response signaling pathway (AID 743210; active means well fitted activation curve with a large enough effect in the signal ratio in the repeat runs, with a control signal flat, not every such curve was filed as active; the % refers to the signal ratio; further: potency means the concentration at half of the fitted maximal effect;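 on activation: HeLa cells with beta-lactamase reporter driven by heat shock elements; series mostly up to about 63 µM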)
In short: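 Activation of heat shock element-controlled beta-lactamase expression is measured in HeLa cells by LiveBLAzer FRET fluorescence, with compound exposure lasting 5 h at 37 C and substrate loading 2.5 h at room temperature.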

[6] = qHTS assay to identify small molecule antagonists of the peroxisome proliferator-activated receptor delta (PPARd) signaling pathway - cell viability counter screen (AID 743213); further: nearly all actives have a fitted effect of over 50% in size; further: potency means the concentration at half of the fitted maximal effect
In short: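 HEK293H PPARd UAS-bla cells, 5 h pre-incubation, compound + L165041 300 nM final, 17 h 37 C; B/G FRET substrate 2 h RT; then CellTiter-Glo 30 min RT, luminescence.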

[7] = qHTS assay to identify small molecule agonists of the farnesoid-X-receptor (FXR) signaling pathway - cell viability counter screen (AID 743218); further: nearly all actives have a fitted effect of over 45% in size; further: potency means the concentration at half of the fitted maximal effect
In short: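 Cells were seeded, left 5 h at 37 C and 5% CO2, then dosed with compound in DMSO for 16 h. After the beta-lactamase FRET read, CellTiter-Glo was added and luminescence measured 30 min later.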

[8] = qHTS assay to identify small molecule antagonists of the farnesoid-X-receptor (FXR) signaling pathway - cell viability counter screen (AID 743221; active means well fitted cell-killing curve with a large enough effect in the repeat runs, not every such curve was filed as active; further: nearly all actives have a fitted effect of over 50% in size; further: potency means the concentration at half of the fitted maximal effect)
In short: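 FXR-UAS-bla HEK 293T cells were treated with test compounds plus chenodeoxycholic acid (50 uM final) for 16 h at 37 C. Cell viability in the same wells was then read as CellTiter-Glo luminescence after 30 min at room temperature.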

[9] = qHTS assay to identify aromatase inhibitors - cell viability counter screen (AID 743084);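 further: cells stimulated with testosterone during compound exposure; potency means the concentration at half of the fitted maximal effect; nearly all actives have a fitted effect of over 55% in size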
[10] = qHTS assay to identify small molecule agonists of the peroxisome proliferator-activated receptor delta (PPARd) signaling pathway - cell viability counter screen (AID 743211); further: nearly all actives have a fitted effect of over 55% in size; further: potency means the concentration at half of the fitted maximal effect
In short: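 PPARd-bla HEK293H cells (UAS-beta-lactamase reporter) were treated with compounds for 17 h at 37 C. Viability was then read in the same wells by CellTiter-Glo luminescence after 30 min at room temperature.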

[11] = molecular target: Peroxisome proliferator-activated receptor gamma (Homo sapiens) (UniProt P37231); experiment: qHTS assay to identify small molecule agonists of the peroxisome proliferator-activated receptor gamma (PPARg) signaling pathway (AID 743094; active means well fitted activation curve with a large enough effect in the signal ratio in the repeat runs, not every such curve was filed as active; the % refers to the signal ratio)
In short: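 Cells from the PPARg UAS-bla HEK293H line are plated and incubated 5 h at 37C. Compounds in DMSO are pinned in and left 17 h at 37C. LiveBLAzer B/G substrate is then added for 1 h at room temperature before fluorescence is measured.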

[12] = molecular target: Peroxisome proliferator-activated receptor gamma (Homo sapiens) (UniProt P37231); experiment: qHTS assay to identify small molecule antagonists of the peroxisome proliferator-activated receptor gamma (PPARg) signaling pathway (AID 743191; calls by dose curve; further: nearly all actives have a fitted effect of over 30% in size; further: potency means the concentration at half of the fitted maximal effect)
In short: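 GeneBLAzer PPARg UAS-bla HEK293H cells carrying a UAS-driven beta-lactamase reporter were plated at 3000 cells/well, preincubated 5 h at 37C, then given compound for 17 h at 37C; LiveBLAzer B/G FRET substrate was read after 1 h at room temperature.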

[13] = qHTS assay for small molecule agonists of the antioxidant response element (ARE) signaling pathway (AID 743202; active means well fitted activation curve with a large enough effect in the signal ratio in the repeat runs, not every such curve was filed as active; the % refers to the signal ratio; further: potency means the concentration at half of the fitted maximal effect)
In short: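 Steps: seed ARE-bla HepG2 cells (2,000/well); incubate 5 h at 37 C; add compounds by pin tool; incubate 16 h at 37 C; add FRET substrate; read fluorescence after 2 h at RT.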

[14] = qHTS assay for small molecule activators of the heat shock response signaling pathway - cell viability counter screen (AID 743209); further: nearly all actives have a fitted effect of over 50% in size; further: potency means the concentration at half of the fitted maximal effect
In short: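 Cytotoxicity counter screen run in parallel with the HSE beta-lactamase reporter, using the same wells. HeLa HSE-bla cells received compound for 5 h at 37 C; ATP-based CellTiter-Glo luminescence was measured after 30 min at room temperature.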

[15] = molecular target: Peroxisome proliferator-activated receptor delta (Homo sapiens) (UniProt Q03181); experiment: qHTS assay to identify small molecule agonists of the peroxisome proliferator-activated receptor delta (PPARd) signaling pathway (AID 743212; calls by dose curve)
In short: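 Cells expressing a UAS-driven beta-lactamase reporter (PPARd-bla HEK293H) were given test compounds after a 5 h settle and kept at 37 C. Reporter activity was then measured as FRET fluorescence using LiveBLAzer B/G substrate.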

[16] = molecular target: Peroxisome proliferator-activated receptor delta (Homo sapiens) (UniProt Q03181); experiment: qHTS assay to identify small molecule antagonists of the peroxisome proliferator-activated receptor delta (PPARd) signaling pathway (AID 743215; active means well fitted inhibition curve with a large enough effect in the signal ratio in the repeat runs, not every such curve was filed as active; the % refers to the signal ratio;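 further: cells stimulated with agonist L165041 at 300 nM final during compound exposure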; further: potency means the concentration at half of the fitted maximal effect)
In short: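 Cells: HEK293H with a UAS-driven beta-lactamase reporter responsive to PPARd. Compounds were co-added with L165041 (300 nM, final) and incubated 17 h at 37 C before a 2 h room-temperature FRET substrate step and fluorescence reading.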

[17] = molecular target: Bile acid receptor (Homo sapiens) (UniProt Q96RI1); experiment: qHTS assay to identify small molecule antagonists of the farnesoid-X-receptor (FXR) signaling pathway (AID 743217; active means well fitted inhibition curve with a large enough effect in the signal ratio in the repeat runs, not every such curve was filed as active; the % refers to the signal ratio)
In short: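 Cells carrying a UAS-driven beta-lactamase reporter (GeneBLAzer FXR-UAS-bla HEK 293T) were plated and rested 5 h at 37 °C. Compounds in DMSO were added alongside chenodeoxycholic acid agonist at 50 uM final and left 16 h at 37 °C before FRET substrate readout.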

[18] = molecular target: Bile acid receptor (Homo sapiens) (UniProt Q96RI1); experiment: qHTS assay to identify small molecule agonists of the farnesoid-X-receptor (FXR) signaling pathway (AID 743220; active means well fitted activation curve with a large enough effect in the signal ratio in the repeat runs, not every such curve was filed as active; the % refers to the signal ratio; further: potency means the concentration at half of the fitted maximal effect)
In short: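 FXR-UAS-bla HEK 293T cells carrying a UAS-driven beta-lactamase reporter were plated for 5 h at 37C/5% CO2, then exposed to DMSO-dissolved Tox21 10K compounds for 16 h at 37C. A LiveBLAzer B/G FRET substrate was loaded for 2 h at room temperature before fluorescence reading.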

[19] = molecular target: Vitamin D3 receptor (Homo sapiens) (UniProt P11473); experiment: qHTS assay to identify small molecule agonists of the vitamin D receptor (VDR) signaling pathway (AID 743222; calls by dose curve)
In short: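 Cells carrying a VDR-driven beta-lactamase reporter are seeded at 2,000 per well and rested 4 h. Compounds in DMSO are added for 16 h at 37C, and FRET substrate fluorescence is measured after 2 h at room temperature.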

Measured: Potency

Peroxisome proliferator-activated receptor gamma (Homo sapiens), sequence (P37231 whole entry, looked up): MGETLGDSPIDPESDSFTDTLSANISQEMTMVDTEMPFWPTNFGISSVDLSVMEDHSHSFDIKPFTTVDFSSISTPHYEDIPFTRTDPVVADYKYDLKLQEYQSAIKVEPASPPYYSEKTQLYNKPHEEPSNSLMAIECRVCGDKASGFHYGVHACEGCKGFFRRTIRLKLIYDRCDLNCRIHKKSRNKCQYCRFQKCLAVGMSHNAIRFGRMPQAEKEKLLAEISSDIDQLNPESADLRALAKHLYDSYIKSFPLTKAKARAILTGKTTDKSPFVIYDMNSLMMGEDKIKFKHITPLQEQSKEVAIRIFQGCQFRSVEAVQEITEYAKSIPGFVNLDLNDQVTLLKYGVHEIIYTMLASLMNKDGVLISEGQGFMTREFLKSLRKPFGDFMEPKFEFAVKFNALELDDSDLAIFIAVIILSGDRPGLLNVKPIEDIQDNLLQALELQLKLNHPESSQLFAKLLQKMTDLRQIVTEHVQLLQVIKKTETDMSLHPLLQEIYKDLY
Vitamin D3 receptor (Homo sapiens), sequence (P11473 whole entry, looked up): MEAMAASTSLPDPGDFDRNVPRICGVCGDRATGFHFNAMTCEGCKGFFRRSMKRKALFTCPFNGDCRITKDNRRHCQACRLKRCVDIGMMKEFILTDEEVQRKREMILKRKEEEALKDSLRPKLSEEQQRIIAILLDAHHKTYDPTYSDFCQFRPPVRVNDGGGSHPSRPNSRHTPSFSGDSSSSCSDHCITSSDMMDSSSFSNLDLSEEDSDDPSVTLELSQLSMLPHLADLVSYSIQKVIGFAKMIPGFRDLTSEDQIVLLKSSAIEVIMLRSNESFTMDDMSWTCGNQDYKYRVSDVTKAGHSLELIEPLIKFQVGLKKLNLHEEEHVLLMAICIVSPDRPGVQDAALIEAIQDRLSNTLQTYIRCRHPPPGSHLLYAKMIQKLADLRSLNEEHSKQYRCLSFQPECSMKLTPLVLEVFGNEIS
Peroxisome proliferator-activated receptor delta (Homo sapiens), sequence (Q03181 whole entry, looked up): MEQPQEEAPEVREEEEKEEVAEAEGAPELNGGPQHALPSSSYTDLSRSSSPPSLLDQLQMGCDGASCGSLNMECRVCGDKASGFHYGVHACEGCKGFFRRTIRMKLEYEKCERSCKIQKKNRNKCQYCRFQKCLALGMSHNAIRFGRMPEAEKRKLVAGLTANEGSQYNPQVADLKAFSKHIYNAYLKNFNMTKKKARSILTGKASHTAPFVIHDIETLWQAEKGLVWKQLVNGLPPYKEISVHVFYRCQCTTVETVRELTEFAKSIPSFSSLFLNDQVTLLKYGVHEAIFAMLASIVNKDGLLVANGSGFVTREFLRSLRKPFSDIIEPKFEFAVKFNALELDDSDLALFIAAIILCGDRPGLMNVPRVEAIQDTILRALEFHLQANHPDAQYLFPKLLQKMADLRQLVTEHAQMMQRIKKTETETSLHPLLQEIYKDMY
Bile acid receptor (Homo sapiens), sequence (Q96RI1 whole entry, looked up): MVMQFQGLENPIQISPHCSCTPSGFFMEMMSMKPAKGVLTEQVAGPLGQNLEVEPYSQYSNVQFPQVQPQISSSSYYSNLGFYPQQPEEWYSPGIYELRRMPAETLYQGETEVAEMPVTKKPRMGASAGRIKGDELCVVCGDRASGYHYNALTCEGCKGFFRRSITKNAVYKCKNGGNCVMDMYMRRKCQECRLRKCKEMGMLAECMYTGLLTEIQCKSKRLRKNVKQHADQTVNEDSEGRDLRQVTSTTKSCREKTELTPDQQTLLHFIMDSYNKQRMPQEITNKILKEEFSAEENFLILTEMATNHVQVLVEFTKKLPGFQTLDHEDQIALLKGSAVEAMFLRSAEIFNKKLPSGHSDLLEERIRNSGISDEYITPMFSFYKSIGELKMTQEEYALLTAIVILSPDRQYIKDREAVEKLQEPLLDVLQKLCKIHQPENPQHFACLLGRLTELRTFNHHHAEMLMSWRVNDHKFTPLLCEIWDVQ
Aryl hydrocarbon receptor (Homo sapiens), sequence (P35869 whole entry, looked up): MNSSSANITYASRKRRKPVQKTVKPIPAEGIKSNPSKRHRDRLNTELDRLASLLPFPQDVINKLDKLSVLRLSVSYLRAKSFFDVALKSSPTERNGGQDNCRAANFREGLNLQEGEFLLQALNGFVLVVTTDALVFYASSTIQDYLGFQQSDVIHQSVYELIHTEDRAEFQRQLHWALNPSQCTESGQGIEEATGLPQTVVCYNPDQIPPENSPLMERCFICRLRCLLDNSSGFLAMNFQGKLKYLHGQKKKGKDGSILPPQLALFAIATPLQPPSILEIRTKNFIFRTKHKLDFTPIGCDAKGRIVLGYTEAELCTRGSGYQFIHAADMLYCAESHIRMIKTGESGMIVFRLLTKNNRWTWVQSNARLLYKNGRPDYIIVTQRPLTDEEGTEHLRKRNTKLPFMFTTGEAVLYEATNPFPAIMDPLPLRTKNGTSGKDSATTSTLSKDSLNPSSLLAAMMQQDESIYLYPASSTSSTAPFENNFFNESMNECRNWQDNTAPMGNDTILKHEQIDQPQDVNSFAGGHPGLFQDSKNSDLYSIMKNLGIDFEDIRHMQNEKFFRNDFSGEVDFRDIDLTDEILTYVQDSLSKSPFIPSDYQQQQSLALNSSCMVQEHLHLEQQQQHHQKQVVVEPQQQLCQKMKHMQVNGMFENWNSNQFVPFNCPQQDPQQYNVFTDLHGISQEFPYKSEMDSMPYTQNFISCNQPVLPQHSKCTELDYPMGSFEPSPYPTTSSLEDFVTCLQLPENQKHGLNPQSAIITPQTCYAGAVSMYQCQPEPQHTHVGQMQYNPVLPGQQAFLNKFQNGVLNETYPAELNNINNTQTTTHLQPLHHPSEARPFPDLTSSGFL

C/C=C1/C(=O)C[C@H]2[C@@H]3CCC4=CC(=O)CC[C@]4(C)[C@H]3CC[C@]12C
active: [5] 28.5 µM
inactive: [1] | [2] | [3] | [4] | [6] | [7] | [8]

CCCCCCCCCCn1cc[n+](CCCCCCCCCC)c1C
active: [9] 24.4 µM | [3] 6.93 µM | [4] 19.4 µM | [10] 7.77 µM | [6] 13.8 µM | [7] 39 µM | [8] 34.7 µM

Nc1ccc2cc(S(=O)(=O)O)cc(O)c2c1N=Nc1ccccc1C(F)(F)F
active: [9] 17.2 µM
not listed: [1] | [2]
inactive: all other assays above

CCCN(CCC)C(=O)C(CCC(=O)OCCCN1CCN(CCOC(=O)Cc2c(C)n(C(=O)c3ccc(Cl)cc3)c3ccc(OC)cc23)CC1)NC(=O)c1ccccc1 (stereo not drawn)
inactive: [13] | [4] | [18]
active: [1] 29.8 µM | [2] 21.1 µM | [10] 23.7 µM | [6] 21.1 µM | [16] 26.6 µM | [7] 16.8 µM | [8] 26.6 µM

CN1CCC(Nc2ncc3ncnc(Nc4ccc(F)c(Cl)c4)c3n2)CC1
active: [1] 13.3 µM | [5] 13.9 µM | [10] 23.7 µM | [6] 5.96 µM | [7] 11.9 µM
inactive: [3] | [14]

COc1ccc(CN2CCN(C(c3ccc(F)cc3)c3ccc(F)cc3)CC2)c(OC)c1OC
inactive: [1] | [4] | [5] | [19]
active: [12] 26.6 µM | [3] 26.6 µM | [10] 29.8 µM | [6] 23.7 µM | [7] 21.1 µM | [8] 29.8 µM

O=C(Nc1cccc(C(F)(F)F)c1)c1cc(Br)cc(Br)c1O
inactive: [1] | [2]
active: [3] 0.389 µM | [10] 6.16 µM | [6] 6.92 µM | [7] 4.36 µM | [8] 11 µM

CCCCCCCCNC(C)C(O)c1ccc(SC(C)C)cc1 (stereo not drawn)
active: [2] 23.7 µM | [3] 23.7 µM | [4] 16.8 µM | [14] 18.8 µM | [10] 9.44 µM | [6] 8.41 µM | [7] 18.8 µM | [8] 23.7 µM
inactive: [11]

CC1(C)CCC(C)(C)c2cc(C(=O)Nc3ccc(C(=O)O)cc3)ccc21
active: [18] 43.6 µM
not listed: [2] | [5] | [6] | [9] | [11] | [14] | [19]
inactive: all other assays above

CCCN(CCC)c1c([N+](=O)[O-])cc(C(F)(F)F)c(N)c1[N+](=O)[O-]
active: [9] 54.3 µM | [3] 19.4 µM | [4] 60.9 µM | [14] 34.6 µM | [10] 19.4 µM | [6] 30.8 µM | [7] 38.8 µM

CN(C)[C@@H]1C(=O)C(C(N)=O)=C(O)[C@@]2(O)C(=O)C3=C(O)c4c(O)cccc4C[C@H]3C[C@@H]12
inactive: [3] | [4] | [10] | [6] | [7]

Nc1cc(C(F)(F)F)ccc1S
inactive: [12] | [3] | [13] | [4] | [14] | [7] | [8] | [19]

CC(C)(C)C1CCC(CC2=C(O)c3ccccc3C(=O)C2=O)CC1 (stereo not drawn)
active: [13] 2.11 µM
inactive: [14] | [5] | [10] | [15] | [6]

CCCCCCCCOC(=O)c1ccc(O)cc1
active: [10] 48.8 µM | [6] 49 µM
inactive: [2] | [3] | [13] | [15] | [7] | [8]

CCc1cc(SCc2sc(-c3ccc(C(F)(F)F)cc3)nc2CN2CCN(c3ccc(OC)cc3)CC2)ccc1OCC(=O)O
active: [3] 24.5 µM | [4] 15.4 µM | [10] 7.76 µM | [6] 5.49 µM | [7] 7.76 µM | [8] 19.5 µM

CC[C@@]1(O)C(=O)OCc2c1cc1n(c2=O)Cc2c-1nc1ccccc1c2/C=N/OC(C)(C)C
active: [10] 11.9 µM | [7] 13.3 µM

O=c1cc(-c2ccc(O)cc2)oc2cc(O)cc(O)c12
active: [12] 21.9 µM | [14] 12.3 µM
inactive: [3] | [4] | [5] | [10] | [15] | [6] | [7] | [8]
inactive and 17.4 µM (active): [16]

OCc1c[nH]c2ccccc12
active: [12] 12.3 µM
inactive: [14] | [8]

Nc1ccc2c3c(cccc13)-c1ccccc1-2
inactive: [4] | [14] | [8]
active: [3] 49.5 µM | [10] 55.5 µM | [6] 49.5 µM

Cc1ccc(O)c2ncccc12
active: [13] 4.22 µM | [10] 0.841 µM | [6] 1.19 µM
inactive: [18]
